An excerpt weighted towards active compounds, which were near 19% of everything screened.
TDP1 cell CPT: growth inhibition of DT40 Tdp1-/-;hTDP1 cells with camptothecin (screen for TDP1 inhibitors); Potency, µM (doses to about 46.2 µM), inactives show top-dose activity change, negative = growth inhibition, usual class: inhibitors; chicken DT40 Tdp1-/-;hTDP1 cells + 20 nM CPT, ATP luminescence, 48 h; 12% of 420,000 active; AID 686979; also: potency is read from the fitted curve at half-maximal effect; nearly all actives have a fitted effect of over 55% in size
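Chicken DT40 Tdp1-/- cells complemented with human TDP1, 400 cells/well, exposed to compounds plus 20 nM camptothecin for at least 48 h at 37 C; viability read as ATP content by CellTiter-Glo luminescence.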
Giardia killer: Giardia lamblia killing; Giardia lamblia trophozoite viability; activity change, % at 7.66 µM, hits read low; 0.15% of 340,000 active; in the data active = activity change below about -80%; inconclusive = between about -30% and that limit;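 also: parasites exposed to compound for two days anaerobically before the ATP read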
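Luminescent ATP signal served as the viability read-out, measured 15-30 min after adding ATP detection reagent to trophozoites that had been incubated with compounds for 48 hrs at 37 deg C anaerobically at 100 cells/well.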
DT40 TDP1 no CPT: qHTS for Inhibitors of human tyrosyl-DNA phosphodiesterase 1 (TDP1): qHTS in cells in absence of CPT | AID 686978, 2013 | Potency, µM (doses to about 46.2 µM), for inactives: at the highest dose activity change, negative = growth inhibition, hits mostly inhibitors | DT40 Tdp1-/- hTDP1 cells, no CPT, ATP luminescence, 48 h | 15% of 420,000 active; also: potency is read from the fitted curve at half-maximal effect; nearly all actives have a fitted effect of over 55% in size
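Stably hTDP1-transfected Tdp1-null chicken DT40 cells were treated with library compounds minus camptothecin and grown for at least 48 hr at 37 °C, after which cellular ATP was quantified by luminescence.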
TDP1 inh: TDP1 (human) enzyme inhibition | recombinant TDP1, AlphaScreen DNA substrate cleavage | Potency, µM (series often up to 130 µM), for inactives: at the top dose activity change, negative = inhibition, hits mostly inhibitors | 0.28% of 350,000 active | AID 485290; also: potency is read from the fitted curve at half-maximal effect; nearly all actives have a fitted effect of over 40% in size
Target sequence (Q9NUW8 whole entry, looked up): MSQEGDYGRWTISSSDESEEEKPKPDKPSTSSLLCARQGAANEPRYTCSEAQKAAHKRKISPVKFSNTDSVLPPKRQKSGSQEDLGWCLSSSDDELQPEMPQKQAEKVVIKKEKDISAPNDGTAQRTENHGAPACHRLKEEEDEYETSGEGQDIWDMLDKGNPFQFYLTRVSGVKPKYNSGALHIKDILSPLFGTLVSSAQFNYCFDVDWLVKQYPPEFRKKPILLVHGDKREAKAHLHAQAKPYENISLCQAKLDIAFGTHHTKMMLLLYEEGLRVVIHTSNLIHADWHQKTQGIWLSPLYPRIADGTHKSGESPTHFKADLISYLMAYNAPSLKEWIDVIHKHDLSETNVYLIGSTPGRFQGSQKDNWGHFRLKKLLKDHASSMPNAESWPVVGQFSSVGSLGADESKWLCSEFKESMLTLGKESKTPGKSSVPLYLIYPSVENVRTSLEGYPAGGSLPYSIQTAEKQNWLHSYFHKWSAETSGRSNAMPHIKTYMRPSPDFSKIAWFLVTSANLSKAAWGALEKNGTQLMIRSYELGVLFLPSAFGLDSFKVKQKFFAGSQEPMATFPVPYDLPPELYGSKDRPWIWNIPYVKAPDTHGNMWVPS
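Here, a 5' biotin and 3' phosphotyrosine-FITC DNA oligonucleotide reports Tdp1 activity: intact substrate bridges AlphaScreen beads, while cleavage leaves a 3' phosphate and drops signal. All incubations at room temperature.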
IL1B secr inh: inhibitors of inflammasome signaling (IL-1 beta secretion); activity change, % at 57.5 µM; THP-1 LPS/ATP IL-1B secretion, AlphaLISA, 16 h; hits give low values; 4.7% of 360,000 active; in the data active = activity change below about -50%; inconclusive = mostly about -30% to -49%
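THP-1 cells pretreated 1 hr with compounds (up to 57.5 uM final), then stimulated with LPS (250 ng/mL final) plus ATP (1.25 mM final); secreted IL-1B measured by AlphaLISA after 16 hr, decreased signal indicating inhibition.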
ELG1 DNA repair: inhibitors of ELG1-dependent DNA repair in HEK293T cells. Potency, µM (series often up to 46.1 µM), for the others: at the top dose activity change, negative = inhibition, actives largely listed as inhibitors. 2.3% of 330,000 active. HEK293T ELG1-luciferase reporter, luminescence, 16 h; DNA damage induced by 5-fluorouridine. AID 504467; also: potency is read from the fitted curve at half-maximal effect; nearly all actives have a fitted effect of over 55% in size
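Reporter activity after DNA damage by 5-fluorouridine is monitored. Compound-treated cells incubate 16 hr at 37 °C, then ONE-Glo is added for 30 min before luminescence reading.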
* hit, by the source's call; [ ] = remark or other dose. Unless noted, calls follow the shape of the dose curve; as a rule, active = well fitted curve in the direction sought with a large enough effect; inconclusive = small, poorly fitted or top-dose-only effect, or another doubt; inactive = no such curve, though single readings can be large; an effect the other way counts as inactive or inconclusive. % is scaled to controls: 0 for no effect and ±100 for the full control effect.

`COc1ccc(-c2cc(C(F)(F)F)c(C#N)c(SCC(=O)Nc3nc(C)co3)n2)cc1` gave TDP1 cell CPT inconclusive, Giardia killer 27, DT40 TDP1 no CPT inconclusive, TDP1 inh 7%, IL1B secr inh -8 and ELG1 DNA repair -10%.
Cc1cc(CN2CCN(CC(=O)Nc3cc(C(F)(F)F)ccc3-n3cncn3)CC2)no1 was read as TDP1 cell CPT inconclusive, Giardia killer 6, DT40 TDP1 no CPT inconclusive, TDP1 inh 3%, IL1B secr inh 5 and ELG1 DNA repair -24%.
CC1=C(C(=O)N2CCCCCC2)CC(CC(=O)NCCc2ccccn2)C(=O)N1Cc1ccccc1 (stereo not given) was read as TDP1 cell CPT -20%, DT40 TDP1 no CPT -4% and IL1B secr inh 9.
COc1ccccc1CNc1cc(-c2ccccc2)ccc1OC was read as TDP1 cell CPT -2%, Giardia killer -11, DT40 TDP1 no CPT -28%, TDP1 inh 8%, IL1B secr inh -3 and ELG1 DNA repair 3%.
Screening CCOC(=O)c1ccc(NC(=O)c2c(NCc3ccc(OC)c(OC)c3OC)sc3c2CCC(C)C3)cc1 (stereo not given) returned TDP1 cell CPT inconclusive, DT40 TDP1 no CPT 26µM* and TDP1 inh 10%.
Screening N#Cc1ccc(C(=O)N2CCC3CC2c2cc(N4CCCCC4)ccc23)cc1 (stereo not given) returned TDP1 cell CPT 16µM*, DT40 TDP1 no CPT 16µM* and IL1B secr inh 10.
Screening Cc1ccc(C)c(Nc2cc(C)nc3ccccc23)c1 returned TDP1 cell CPT 15µM*, Giardia killer 13, DT40 TDP1 no CPT 16µM* and IL1B secr inh -70*.
`COc1ccc(N2CCN(C(=O)C3CCCN(S(=O)(=O)c4ccc(F)cc4)C3)CC2)cc1` (stereo not given) gave TDP1 cell CPT 10µM*, Giardia killer 8, DT40 TDP1 no CPT 8.2µM*, TDP1 inh 6%, IL1B secr inh -13 and ELG1 DNA repair inconclusive.
Screening NS(=O)(=O)c1ccc(CCNC(=O)c2ccc(C#CC3(O)CCCCC3)cc2)cc1 returned TDP1 cell CPT 21µM*, Giardia killer -11, DT40 TDP1 no CPT 2.6µM*, TDP1 inh -2%, IL1B secr inh -8 and ELG1 DNA repair 6.5µM*.
For CC(=O)c1ccc(C(=O)N2CCCC(CCC(=O)N(C)CCc3ccccn3)C2)s1 (stereo not given) the results were TDP1 cell CPT -10%, Giardia killer 0, DT40 TDP1 no CPT -14%, TDP1 inh 4%, IL1B secr inh 18 and ELG1 DNA repair -18%.
CCOc1ccc(C(=O)NNC(=O)C2CC(=O)N(c3ccc(C)cc3)C2)cc1 (stereo not given) was read as TDP1 cell CPT -11%, Giardia killer 2, DT40 TDP1 no CPT -4%, TDP1 inh -3%, IL1B secr inh -14 and ELG1 DNA repair 0%.
COc1cccc(NS(=O)(=O)c2ccc3c(c2)[C@H]2C=CC[C@H]2[C@@H](c2ccccc2Cl)N3)c1 was read as TDP1 cell CPT 8.2µM* and DT40 TDP1 no CPT 4.6µM*.
For CCOC(=O)CCC(=O)Nc1nnc2n1CCS2 the results were TDP1 cell CPT -1%, DT40 TDP1 no CPT 7% and TDP1 inh 8%.
For COc1ccc(C(C[N+](=O)[O-])c2c(C)cc3ccccn23)cc1 (stereo not given) the results were TDP1 cell CPT 10µM*, Giardia killer -3, DT40 TDP1 no CPT 18µM*, TDP1 inh 6%, IL1B secr inh -7 and ELG1 DNA repair -10%.
For O=C(Nc1nnc(-c2ccc(Cl)cc2)o1)c1nc2ccccc2s1 the results were TDP1 cell CPT inconclusive, Giardia killer -28, DT40 TDP1 no CPT 21µM*, TDP1 inh 11%, IL1B secr inh 21 and ELG1 DNA repair 37%.
COc1ccc(-c2cc(C(F)(F)F)c(C#N)c(SCC(=O)Nc3ccccc3F)n2)cc1 was read as TDP1 cell CPT 1%, DT40 TDP1 no CPT -16% and TDP1 inh 3%.
CCc1ccc(NC(=O)NCCCN2CCCC2=O)cc1 was read as TDP1 cell CPT -9%, Giardia killer -16, DT40 TDP1 no CPT 15%, TDP1 inh 1%, IL1B secr inh 0 and ELG1 DNA repair inconclusive.
COc1cc(C(=S)N2CCC(Cc3ccccc3)CC2)ccc1OCC(N)=O was read as TDP1 cell CPT -14%, Giardia killer -5, DT40 TDP1 no CPT inconclusive, IL1B secr inh 60 and ELG1 DNA repair 11%.
`O=C1CCN1C1(C(=O)NC2CCCCC2)CCCC1` gave TDP1 cell CPT -4%, Giardia killer -27, DT40 TDP1 no CPT -25%, TDP1 inh 1%, IL1B secr inh -15 and ELG1 DNA repair -2%.
For Cc1c(O)ccc2c3c(c(=O)oc12)CCC(C)C3 (stereo not given) the results were TDP1 cell CPT 23µM*, Giardia killer 0, DT40 TDP1 no CPT 12µM*, TDP1 inh 3%, IL1B secr inh 7 and ELG1 DNA repair -16%.
`COc1ccc(C2CC(=O)c3cnc(NC(=O)c4ccccc4OC)nc3C2)c(OC)c1` (stereo not given) gave TDP1 cell CPT 16µM*, Giardia killer -2, DT40 TDP1 no CPT 15µM*, TDP1 inh 8%[56.1 µM], IL1B secr inh 8 and ELG1 DNA repair inconclusive.
Cc1ccc(-c2nnc3ccccc3c2C(=O)Nc2ccc(F)cc2)cc1 was read as TDP1 cell CPT inconclusive, DT40 TDP1 no CPT -23% and TDP1 inh 0%.
For Cc1cccc(N2CCN(C(=O)C3CCCN(S(=O)(=O)c4ccc5c(c4)oc(=O)n5C)C3)CC2)c1C (stereo not given) the results were TDP1 cell CPT 7.3µM*, DT40 TDP1 no CPT 3.7µM* and TDP1 inh 4%.
For O=C1CCCC/C=C\C[C@H](CC(=O)N(CCO)Cc2ccccc2)C(=O)N2CCC[C@@H]2CO1 the results were TDP1 cell CPT 16µM*, Giardia killer 11, DT40 TDP1 no CPT inconclusive, TDP1 inh 0%, IL1B secr inh 9 and ELG1 DNA repair 8%.
COc1ccc(CCNC(=O)Cn2nc(C)c3c(C)n(-c4ccc(C)cc4)nc3c2=O)c(OC)c1 was read as TDP1 cell CPT 16µM* and DT40 TDP1 no CPT inconclusive.
`CCOC(=O)c1nn(-c2ccc(Cl)cc2C)ccc1=O` gave TDP1 cell CPT 2%, Giardia killer 0, DT40 TDP1 no CPT 9%, TDP1 inh 6%, IL1B secr inh 0 and ELG1 DNA repair 20%.
Screening Cc1cc(NC(=O)CSc2nc3cc(C)c(C)cc3cc2C)no1 returned TDP1 cell CPT -9%, Giardia killer -9, DT40 TDP1 no CPT -29%, TDP1 inh 4%, IL1B secr inh -1 and ELG1 DNA repair 3%.
COc1ccc(-c2nnc3ccc(SCC(=O)N4CCCC4)nn23)cc1 was read as TDP1 cell CPT inconclusive, Giardia killer inconclusive, DT40 TDP1 no CPT inconclusive, TDP1 inh -1%, IL1B secr inh -19 and ELG1 DNA repair -3%.

Assay outcomes from PubChem.
